Measured values taken from PubChem BioAssay (NCATS).
Records with an inconclusive call do not appear. A number with no mark means an inactive call. The source made the active and inactive calls. The call rests on the fitted dose curve; in most records, active means well fitted inhibition curve with a large enough effect; inconclusive means small, poorly fitted or top-dose-only effect, or effect the other way; inactive means flat fitted curve, though single readings scatter.

Each molecule was assayed against ATP-dependent 6-phosphofructokinase (Trypanosoma brucei brucei) (UniProt O15648) (assay: qHTS Assay to Find Inhibitors of T. brucei phosphofructokinase: hit validation (AID 492961)). Conditions: T. brucei PFK, ADP-Glo luminescence; series mostly up to 51.4 µM; activity change, negative = inhibition: at the top concentration.
Summary of the method: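 Luminescence from ADP-Glo reports ADP generated as T. brucei PFK (1.25 nM) phosphorylates 0.5 mM fructose-6-phosphate using 0.1 mM ATP. Reactions ran 45 min at room temperature, pH 8.0.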
On the % scale 0 is the no-effect control and ±100 the full control effect; potency means the concentration at half of the fitted maximal effect.

Chain of ATP-dependent 6-phosphofructokinase (Trypanosoma brucei brucei) (O15648 whole entry, looked up): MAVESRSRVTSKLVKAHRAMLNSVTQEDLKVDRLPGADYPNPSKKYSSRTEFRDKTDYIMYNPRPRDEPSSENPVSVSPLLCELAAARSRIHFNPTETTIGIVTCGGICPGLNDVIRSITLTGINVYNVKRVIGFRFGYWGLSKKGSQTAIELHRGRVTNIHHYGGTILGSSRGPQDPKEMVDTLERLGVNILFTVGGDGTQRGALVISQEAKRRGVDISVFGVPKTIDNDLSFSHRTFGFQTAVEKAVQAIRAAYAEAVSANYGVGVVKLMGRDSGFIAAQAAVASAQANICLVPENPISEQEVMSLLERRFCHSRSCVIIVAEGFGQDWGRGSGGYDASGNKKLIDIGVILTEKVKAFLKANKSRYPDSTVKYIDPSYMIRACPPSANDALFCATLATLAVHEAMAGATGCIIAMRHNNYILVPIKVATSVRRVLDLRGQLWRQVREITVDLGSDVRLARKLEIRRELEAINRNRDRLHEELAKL

Compound	activity change, negative = inhibition	Potency
Cc1c(O)cccc1C(=O)N[C@@H](CSc1ccccc1)[C@H](O)CN1C[C@H]2CCCC[C@H]2C[C@H]1C(=O)NC(C)(C)C	0%	–
CCN(CC)CCSC(=O)C(c1ccccc1)c1ccccc1	–	inactive
Nc1ccc(S(=O)(=O)Nc2ccccc2)cc1	-2.5%	–
CN(C)CCN(Cc1ccccc1)c1ccccn1	10.1%	–
Nc1nc2c(ncn2CCC(CO)CO)c(=O)[nH]1	-6.66%	–
COc1cc2[nH]c(=O)[nH]c(=O)c2cc1OC	-4.05% [at 24.3 µM]	–
CC(O)COc1ccccc1 (stereo not given)	-5.79%	–
Cc1ccc2nc(N)[nH]c(=O)c2c1Sc1ccncc1	0%	–
O=S(=O)(O)c1cc(I)c(O)c2ncccc12	–	31.6 µM (active)
O=C(O)[C@@H]1CSCN1	-19%	–
CCCOC(=O)c1ccccc1	-0.936%	–
CCCCc1ncc(/C=C(\Cc2cccs2)C(=O)O)n1Cc1ccc(C(=O)O)cc1	-3.84%	–
NC(=O)NC(=O)Cc1ccccc1	-2.12%	–
NC(=O)NNc1ccccc1	–	inactive
C[C@@H]1CN(c2c(F)c(F)c3c(=O)c(C(=O)O)cn(C4CC4)c3c2F)C[C@H](C)N1	6.54%	–
CN1CCC[C@@H]1Cc1c[nH]c2ccc(CCS(=O)(=O)c3ccccc3)cc12	-4.61%	–
CCCCCCCCCCCCCCCCCCOCC(O)CO (stereo not given)	2.37%	–
O=C(O)c1ccccc1-c1ccc(C(F)(F)F)cc1	9.22%	–

Compound	activity change, negative = inhibition	Potency
O=C(O)c1ccccn1	0.96%	–
[O-][n+]1cccc(CO)c1	5.97%	–
COc1cc(C)c(Cc2cnc(N)nc2N)cc1OC	19.2%	–
O=C1c2c(O)cccc2Cc2cccc(O)c21	22.2%	–
Oc1cn2c(n1)Nc1ccc(Cl)c(Cl)c1C2	0%	–
CC(O)CN(CCN(CC(C)O)CC(C)O)CC(C)O (stereo not given)	-1.69%	–
CCCCC(CC)COC(=O)c1ccccc1O (stereo not given)	-7.76%	–
CCOC(=O)[C@H](CCc1ccccc1)N[C@@H](C)C(=O)N1C(=O)N(C)C[C@H]1C(=O)O	-4.97%	–
O=C(CCCN1CCN(c2ccccn2)CC1)c1ccc(F)cc1	-6.19%	–
CC(C)(C)C(=O)C(Oc1ccc(Cl)cc1)n1ccnc1 (stereo not given)	0%	–
Nc1ccc(S(=O)(=O)Nc2ccc(Cl)nn2)cc1	-4.12% [at 24.3 µM]	–
Cc1cc(C(C#N)c2ccc(Cl)cc2)c(Cl)cc1NC(=O)c1cc(I)cc(I)c1O (stereo not given)	-1.86%	–
CCn1cc(C(=O)O)c(=O)c2cnc(N3CCNCC3)nc21	-8.39% [at 24.3 µM]	–
N[C@@H](CSCCCO)C(=O)O	9.99%	–
Cc1cccc(C)c1NC(=O)CN(CC(=O)O)CC(=O)O	6.92%	–
COc1ccc2[nH]c(S(=O)Cc3ncc(C)c(OC)c3C)nc2n1 (stereo not given)	-1.44%	–
O=C(O)CC(O)C(=O)O (stereo not given)	2.45%	–
